The list is not random: actives were taken first. Their share in the collection is about 27%.
CYP2C9 inh: blockers of cytochrome P450 2C9 activity – biochemical, luminescence, ADME assay, primary screen; 96,000 compounds, 20% hits; inhibition, % at 5 µM; CYP2C9 Supersomes, luciferin-H conversion; P11712; AID 777, 2007;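 active = blocking of liver enzyme CYP2C9 beyond about 50% at 5 µM, limit read from the data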
CYP2C9 act: human CYP2C9 activators, primary screen, biochemical, luminescence; Cytochrome P450 2C9 (Homo sapiens), P11712; recombinant CYP2C9, luciferin-H conversion; stronger effect = higher value; factor 1 = untreated enzyme, 0 = blocked; activation factor at 5 µM; 96,000 compounds, 1.4% hits; AID 1024, 2008;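 active = activation factor of 2 or more for CYP2C9 at a 5 µM dose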
CYP2C19 act: human CYP2C19 activators, primary screen, biochemical, luminescence; Cytochrome P450 2C19 (Homo sapiens), P33261; recombinant CYP2C19, luciferin-H EGE luminescence; stronger effect = higher value; 0 = fully inhibited enzyme, 1 = untreated enzyme; activation factor at 5 µM; 96,000 tested, under 10 active; AID 1025, 2008;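 active = activation factor of at least 2 at 5 µM in the primary screen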
Target sequence (P33261 whole entry, looked up): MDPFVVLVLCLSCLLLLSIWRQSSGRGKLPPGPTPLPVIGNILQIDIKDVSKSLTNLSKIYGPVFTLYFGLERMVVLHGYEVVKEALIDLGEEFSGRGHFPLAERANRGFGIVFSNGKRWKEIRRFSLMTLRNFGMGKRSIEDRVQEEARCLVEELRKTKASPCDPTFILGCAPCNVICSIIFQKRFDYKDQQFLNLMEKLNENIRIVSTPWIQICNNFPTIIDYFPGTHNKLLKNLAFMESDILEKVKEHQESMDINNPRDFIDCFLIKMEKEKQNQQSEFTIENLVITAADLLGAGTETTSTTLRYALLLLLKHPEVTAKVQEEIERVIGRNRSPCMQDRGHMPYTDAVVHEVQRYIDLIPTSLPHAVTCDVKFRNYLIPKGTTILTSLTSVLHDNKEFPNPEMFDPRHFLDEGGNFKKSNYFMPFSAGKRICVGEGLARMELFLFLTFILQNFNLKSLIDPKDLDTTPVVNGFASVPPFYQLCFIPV
CYP2C19 inh: blockers of cytochrome P450 2C19 activity – biochemical, luminescence, ADME assay, primary screen | inhibition, % at 5 µM | P33261 | 96,000 compounds, 21% hits | AID 778, 2007 | CYP2C19 Supersomes, luciferin-H EGE luminescence, 30 min;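 active = CYP2C19 inhibition above a set limit at 5 µM in the primary screen, cut at about 50% in these data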
Cav32 inh: Cav3.2 calcium influx blockers – cell-based, Fluo-4 calcium fluorescence, FDSS, MLSMR library, primary screen. Cav3.2-expressing cells; stronger effect = lower value. B-score at 10 µM. 100,000 compounds, 4% hits;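 active = single-dose well whose peak fluorescence ratio is a statistical outlier from its plate by either plate-standardised score or position-corrected B-score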
A number is an active result; n = inactive; x = no result given.

SMILES	CYP2C9 inh	CYP2C9 act	CYP2C19 act	CYP2C19 inh	Cav32 inh
CCC(CC)C(=O)NCc1ccccc1Cl	67	n	n	n	n
O=C(N1CCCCCC1)N1CCN(S(=O)(=O)N2CCCCC2)CC1	n	n	n	n	n
COc1ccc(-n2c(SCC(=O)Nc3nccs3)nc3c(c2=O)SC(C)C3)cc1 (stereo not given)	n	n	n	n	n
CS(=O)(=O)c1ccc(Cl)c(NC(=O)COC(=O)CNC(=O)c2ccc(Br)o2)c1	n	n	n	n	n
CCS(=O)(=O)N1CCC(C(=O)NCC2CCCO2)CC1 (stereo not given)	n	n	n	n	n
Cc1ccc(CN(c2ccc(C(=O)NCc3cccnc3)cc2)S(C)(=O)=O)cc1	93.5	n	n	93.4	n
CCOc1ccc2nc(NCCCNS(=O)(=O)c3ccc(F)cc3)c(C#N)cc2c1	x	x	x	x	n
Cc1ccc(S(=O)(=O)Nc2cc(C)c(O)c(S(=O)(=O)c3ccc(C)cc3)c2)cc1	77	n	n	n	-3.7
CCn1c(SCC(=O)NCc2ccc3c(c2)OCO3)nnc1-c1c[nH]c2ccccc12	x	x	x	x	n
O=C(O)CCCC(=O)Nc1ccc(Br)cc1C(=O)O	x	x	x	x	n
CCC1=NNc2cccc3c(OC)ccc1c23	n	n	n	n	n
COc1cc(S(=O)(=O)NCc2cccnc2)ccc1F	n	n	n	83.2	n
CN1C[C@@H]2C(c3ccc(Cl)nc3)C3(c4ccccc4)CC2(C3)[C@H]1c1ccccc1 (stereo not given in full)	x	x	x	x	n
CCOC(=O)CSC1=C(C#N)C(c2ccccc2Cl)C(C(=O)OC)C(=O)N1 (stereo not given)	64.6	n	n	59.3	n
COc1ccc(OC)c2[nH]c(=O)c(CCNS(=O)(=O)c3ccc(Cl)cc3)cc12	84	n	n	n	x
COc1ccc(C2CC(c3cccc(C)c3)n3ncnc3N2)cc1 (stereo not given)	61.3	n	n	95.6	n
C#CCNC(=O)C1=C[C@@H](C)[C@H](CCCO)[C@@H](OCC)O1	x	x	x	x	n
O=C1COc2ccc3ccccc3c2CN1	n	n	n	n	n
CCOC(=O)c1c(C)[nH]c(C(=O)COC(=O)C2(C)CC2(Cl)Cl)c1C (stereo not given)	99.1	n	n	n	n
Cc1cccc(-n2c(CNC(=O)c3ccccc3)nnc2SCC(=O)Nc2nccs2)c1	n	n	n	n	n
COC(=O)c1ccc(NC(=O)CNS(=O)(=O)c2cccs2)cc1	n	n	n	65	n
CCOC(=O)c1[nH]c2ccc(F)cc2c1NC(=O)C1=COCCO1	n	n	n	n	n
COc1cccc(C(=O)CSc2nc3cccnc3n2C)c1	x	x	x	x	n
CCCOc1ccccc1C1CC(=O)NC(C)=C1C(=O)OCC(C)C (stereo not given)	n	n	n	56	x
COc1cc(S(=O)(=O)n2nnc3ccccc32)c(OC)cc1Cl	x	x	x	x	n
SMILES	CYP2C9 inh	CYP2C9 act	CYP2C19 act	CYP2C19 inh	Cav32 inh
Cc1cccc(C(=O)NC(=S)Nc2ccc(S(=O)(=O)N(C)c3ccccc3)cc2)c1	66.1	n	n	n	x
COc1ccccc1CN=Cc1[nH]c2ccc(Br)c(Cl)c2c1O	73.3	n	n	84.8	n
COc1ccc2c(c1)c(=O)oc1cc(OCC(=O)N3CCCC(C)C3)ccc12 (stereo not given)	n	n	n	99	x
COCc1cc(C)nc(OCC(=O)N/N=C/c2cc(C)n(-c3c(C)cccc3C)c2C)c1C#N	82.9	n	n	n	-4.37
CCc1nc2cc(CC(=O)O)ccc2o1	n	n	n	n	n
COc1cc(COc2ccc3c(C)c(Cc4ccccc4)c(=O)oc3c2C)cc(OC)c1OC	66	n	n	58	n
O=C(Nc1ccncc1)Nc1ccccn1	68	n	n	91	n
CCN(C(=O)CSc1nnc(NC2CCCCC2)s1)C1CCS(=O)(=O)C1 (stereo not given)	n	n	n	n	n
CN1C(=O)CC(C(=O)Nc2ccc(F)cc2)SC1=Nc1ccc2c(c1)OCO2 (stereo not given)	99	n	n	58	n
COc1ccc(C2=NNC(c3cccs3)=Nc3ccc(OC)cc32)cc1	x	x	x	x	n
CC1Cc2ccccc2N1C(=O)CN1C(=O)C(=O)N(Cc2ccccc2)C1=O (stereo not given)	n	n	n	n	n
COc1cc2c(C#N)c(N3CCCCC3)nc(N)c2c(N)n1	n	n	n	n	n
Cc1coc2c1c(C)cc1oc(=O)c(Cc3ccccc3)c(C)c12	n	n	n	53	n
CCOCCCNc1nc2ccccc2[nH]1	n	n	n	n	n
Cc1c(N=Cc2c(O)n(Cc3ccco3)c(=O)c3ccccc23)c(=O)n(-c2ccccc2)n1C	81.4	n	n	56.1	n
O=C(CSc1nccn1-c1ccccc1)c1ccc(Cl)cc1	n	n	n	74	x
O=C1CN(C(=O)c2ccc(Br)o2)C(c2ccc(F)cc2)c2cc(F)ccc2N1 (stereo not given)	x	x	x	x	n
Clc1cccc(CSc2nccn2-c2ccccc2)c1	n	n	n	73	n
CCCn1c(N)c(C(=O)CSc2nnc(-c3ccco3)n2Cc2ccccc2)c(=O)[nH]c1=O	x	x	x	x	n
CC(=O)Nc1n[nH]c(S(=O)(=O)Cc2ccc(Cl)cc2Cl)n1	n	n	n	n	n
CCOC(=O)CN(C(=O)CSc1nnc(Cc2ccccc2)n1-c1ccc(C)cc1)c1ccccc1	x	x	x	x	-8.43
COC(=O)[C@H](CC(C)C)NC(=O)N1CCN(c2cccc(C(F)(F)F)c2)CC1	n	n	n	n	n
CCOC(=O)CSc1nc(CC)nc2ccccc12	n	n	n	n	n
Cc1cc(OCC(=O)Nc2ccc(F)c(F)c2)nc(C(C)C)n1	n	n	n	73.3	n
COc1ccc(CCNC(=O)COc2ccc(S(=O)(=O)N3CCOCC3)cc2)cc1	n	n	n	n	n
SMILES	CYP2C9 inh	CYP2C9 act	CYP2C19 act	CYP2C19 inh	Cav32 inh
CCOc1ccc2nnc(-c3ccc(Br)cc3)n2n1	x	x	x	x	n
CC(C)COc1ccc(CNC(=S)N/N=C/c2ccc([N+](=O)[O-])cc2)cc1	80.0	n	n	n	n
COC(=O)C1CCN(C(=O)c2cc3ccccc3oc2=O)CC1	n	2.2	n	56.4	n
CC(=O)NCCn1c(SCc2ccccc2F)nc2ccccc2c1=O	97.4	n	n	98.4	n
CCOC(=O)N1CCN(c2cc(NCCC(=O)O)c3c4c(onc24)-c2ccccc2C3=O)CC1	n	n	n	n	x
COc1ccccc1N1CCN(C(c2ccccc2Cl)c2nnnn2C(C)(C)C)CC1 (stereo not given)	n	n	n	n	-6.8
CCOC(=O)CC(=O)Nc1ccc(C)cc1	n	n	n	n	n
O=C(Nc1cccc2ccccc12)/C(=C/c1ccc([N+](=O)[O-])cc1)NC(=O)c1ccccc1	n	n	n	n	x
Clc1cccc(Cl)c1/C=C/c1nc2ccccc2[nH]1	84	n	n	n	n
